# What was measured:
# Experiment in all cases: DAPPL (digital affinity profiling via proximity ligation, sequencing); 10 mM Tris-HCl pH 7.5, 50 mM NaCl, 1 mM DTT, 4% glycerol, room temperature, 30 min; GST-TFs on glutathione beads, 16-mer random dsDNA library, 0.1% formaldehyde crosslink after washing; high values mean tight binding
# [1] = molecular target: T1, FLI1 (Homo sapiens, UniProt Q01543 1-452); conditions: protein: recombinant; tags: N-terminal GST; dsDNA, one strand shown
# T1 sequence: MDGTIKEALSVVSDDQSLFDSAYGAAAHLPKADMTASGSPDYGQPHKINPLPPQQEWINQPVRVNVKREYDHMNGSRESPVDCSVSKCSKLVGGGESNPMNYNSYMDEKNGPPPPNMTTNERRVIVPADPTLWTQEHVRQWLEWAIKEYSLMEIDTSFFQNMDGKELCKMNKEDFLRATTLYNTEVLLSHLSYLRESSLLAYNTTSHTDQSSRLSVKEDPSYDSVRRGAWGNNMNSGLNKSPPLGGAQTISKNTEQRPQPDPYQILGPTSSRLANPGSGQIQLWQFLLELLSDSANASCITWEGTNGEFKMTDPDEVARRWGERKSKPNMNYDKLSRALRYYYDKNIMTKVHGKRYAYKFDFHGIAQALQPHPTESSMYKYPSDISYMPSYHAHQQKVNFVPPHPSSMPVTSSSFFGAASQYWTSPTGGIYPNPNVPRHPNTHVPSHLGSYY
# Outline: (§1)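 Human transcription factors carrying a GST fusion were produced in yeast, bound to glutathione beads, tagged with DNA barcodes and pooled together with a tag-only sample. Each pool was held with 200 nmole of a random double-stranded 16-mer DNA library in Tris/NaCl/DTT/glycerol buffer for 30 min at room temperature, then washed, crosslinked in 0.1% formaldehyde, proximity-ligated with BsaI/T4 ligase (1 h, 37 °C), PCR-amplified and sequenced on an Illumina NextSeq500. Binding signal is the read frequency of each hexamer for a given factor divided by its frequency in the tag-only sample.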
# [2] = molecular target: T2, EHF (Homo sapiens, UniProt Q9NZC4 1-300); conditions: protein: recombinant; tags: N-terminal GST; dsDNA, one strand shown
# T2 sequence: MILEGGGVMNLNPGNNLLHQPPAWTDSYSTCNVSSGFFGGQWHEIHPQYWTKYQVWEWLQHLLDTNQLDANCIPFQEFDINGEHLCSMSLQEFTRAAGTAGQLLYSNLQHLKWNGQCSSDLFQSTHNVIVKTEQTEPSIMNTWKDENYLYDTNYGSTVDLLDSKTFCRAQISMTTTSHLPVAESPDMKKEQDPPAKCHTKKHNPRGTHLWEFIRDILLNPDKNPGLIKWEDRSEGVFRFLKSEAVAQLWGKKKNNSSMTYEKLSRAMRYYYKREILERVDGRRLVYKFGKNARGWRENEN
# Outline: as §1
# [3] = molecular target: SPIB (Homo sapiens, UniProt Q01892 1-262); conditions: protein: recombinant; tags: N-terminal GST; dsDNA, one strand shown
# SPIB, sequence (Q01892 whole entry): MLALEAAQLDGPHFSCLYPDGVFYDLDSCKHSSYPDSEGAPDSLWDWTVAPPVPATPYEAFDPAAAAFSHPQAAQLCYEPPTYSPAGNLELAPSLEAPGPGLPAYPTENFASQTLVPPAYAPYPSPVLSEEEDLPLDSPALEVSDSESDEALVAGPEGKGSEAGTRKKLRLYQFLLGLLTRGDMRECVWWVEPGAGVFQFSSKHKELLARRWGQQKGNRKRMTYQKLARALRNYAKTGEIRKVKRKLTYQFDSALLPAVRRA
# Outline: as §1
# [4] = molecular target: T3, ETV2 (Homo sapiens, UniProt O00321 1-342); conditions: protein: recombinant; tags: N-terminal GST; dsDNA, one strand shown
# T3 sequence: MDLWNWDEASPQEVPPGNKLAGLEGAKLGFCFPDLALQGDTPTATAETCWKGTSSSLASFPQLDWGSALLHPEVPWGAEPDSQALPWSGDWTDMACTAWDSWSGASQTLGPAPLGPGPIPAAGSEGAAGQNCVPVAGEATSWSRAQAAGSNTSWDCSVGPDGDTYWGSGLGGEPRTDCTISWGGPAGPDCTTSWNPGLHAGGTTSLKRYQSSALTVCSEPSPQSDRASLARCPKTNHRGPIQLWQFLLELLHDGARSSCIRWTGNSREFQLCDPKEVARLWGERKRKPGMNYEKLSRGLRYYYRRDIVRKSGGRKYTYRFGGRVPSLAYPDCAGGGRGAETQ
# Outline: as §1
# [5] = molecular target: T4, ETV7 (Homo sapiens, UniProt Q9Y603 1-341); conditions: protein: recombinant; tags: N-terminal GST; dsDNA, one strand shown
# T4 sequence: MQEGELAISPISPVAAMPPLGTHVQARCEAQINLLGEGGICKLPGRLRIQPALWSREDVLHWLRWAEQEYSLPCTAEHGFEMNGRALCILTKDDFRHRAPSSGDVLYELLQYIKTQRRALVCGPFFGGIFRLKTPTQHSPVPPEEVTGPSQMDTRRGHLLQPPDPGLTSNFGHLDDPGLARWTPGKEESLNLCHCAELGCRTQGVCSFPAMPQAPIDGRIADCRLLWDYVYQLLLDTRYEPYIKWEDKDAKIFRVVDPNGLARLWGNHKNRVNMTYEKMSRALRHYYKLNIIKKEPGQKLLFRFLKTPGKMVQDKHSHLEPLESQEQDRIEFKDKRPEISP
# Outline: as §1
# [6] = molecular target: T5, ETV3 (Homo sapiens, UniProt P41162-2 1-143); conditions: protein: recombinant; tags: N-terminal GST; dsDNA, one strand shown
# T5 sequence: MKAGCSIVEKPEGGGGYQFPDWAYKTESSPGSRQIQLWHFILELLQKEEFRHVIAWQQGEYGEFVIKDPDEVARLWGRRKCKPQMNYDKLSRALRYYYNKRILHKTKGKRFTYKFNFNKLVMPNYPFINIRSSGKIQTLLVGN
# Outline: as §1
# [7] = molecular target: ETV6 (Homo sapiens, UniProt P41212 1-452); conditions: protein: recombinant; tags: N-terminal GST; dsDNA, one strand shown
# ETV6, sequence (P41212 whole entry): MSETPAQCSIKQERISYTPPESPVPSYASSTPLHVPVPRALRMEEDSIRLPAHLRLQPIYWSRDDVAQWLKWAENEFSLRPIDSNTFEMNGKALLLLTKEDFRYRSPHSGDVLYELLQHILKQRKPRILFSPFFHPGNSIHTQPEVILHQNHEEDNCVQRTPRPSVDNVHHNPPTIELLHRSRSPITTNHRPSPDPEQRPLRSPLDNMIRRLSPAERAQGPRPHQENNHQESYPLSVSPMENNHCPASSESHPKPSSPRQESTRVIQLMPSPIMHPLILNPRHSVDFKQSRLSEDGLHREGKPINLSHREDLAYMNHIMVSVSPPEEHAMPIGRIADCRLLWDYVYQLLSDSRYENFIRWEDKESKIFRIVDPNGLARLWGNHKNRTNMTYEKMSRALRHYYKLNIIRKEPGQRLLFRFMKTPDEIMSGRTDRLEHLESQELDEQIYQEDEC
# Outline: as §1
# [8] = molecular target: HSF1 (Homo sapiens, UniProt Q00613 1-529); conditions: protein: recombinant; tags: N-terminal GST; chain copies: 3; dsDNA, one strand shown
# HSF1, sequence (Q00613 whole entry): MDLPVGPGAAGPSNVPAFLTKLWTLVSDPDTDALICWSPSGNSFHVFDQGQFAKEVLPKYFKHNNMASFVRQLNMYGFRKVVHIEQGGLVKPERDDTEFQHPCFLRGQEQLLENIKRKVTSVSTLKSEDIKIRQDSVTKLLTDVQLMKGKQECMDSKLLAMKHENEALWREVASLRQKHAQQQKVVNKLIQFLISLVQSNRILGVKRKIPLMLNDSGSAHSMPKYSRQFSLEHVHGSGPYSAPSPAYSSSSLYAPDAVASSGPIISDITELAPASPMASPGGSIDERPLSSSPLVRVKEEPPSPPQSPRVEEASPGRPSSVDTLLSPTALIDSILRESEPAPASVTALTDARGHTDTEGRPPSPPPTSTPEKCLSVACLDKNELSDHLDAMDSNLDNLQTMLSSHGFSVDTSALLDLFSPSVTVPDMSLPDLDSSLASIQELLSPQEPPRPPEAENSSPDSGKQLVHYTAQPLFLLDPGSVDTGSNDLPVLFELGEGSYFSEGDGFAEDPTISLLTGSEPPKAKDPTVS
# Outline: as §1
# [9] = molecular target: ELF1 (Homo sapiens, UniProt P32519 1-619); conditions: protein: recombinant; tags: N-terminal GST; dsDNA, one strand shown
# ELF1, sequence (P32519 whole entry): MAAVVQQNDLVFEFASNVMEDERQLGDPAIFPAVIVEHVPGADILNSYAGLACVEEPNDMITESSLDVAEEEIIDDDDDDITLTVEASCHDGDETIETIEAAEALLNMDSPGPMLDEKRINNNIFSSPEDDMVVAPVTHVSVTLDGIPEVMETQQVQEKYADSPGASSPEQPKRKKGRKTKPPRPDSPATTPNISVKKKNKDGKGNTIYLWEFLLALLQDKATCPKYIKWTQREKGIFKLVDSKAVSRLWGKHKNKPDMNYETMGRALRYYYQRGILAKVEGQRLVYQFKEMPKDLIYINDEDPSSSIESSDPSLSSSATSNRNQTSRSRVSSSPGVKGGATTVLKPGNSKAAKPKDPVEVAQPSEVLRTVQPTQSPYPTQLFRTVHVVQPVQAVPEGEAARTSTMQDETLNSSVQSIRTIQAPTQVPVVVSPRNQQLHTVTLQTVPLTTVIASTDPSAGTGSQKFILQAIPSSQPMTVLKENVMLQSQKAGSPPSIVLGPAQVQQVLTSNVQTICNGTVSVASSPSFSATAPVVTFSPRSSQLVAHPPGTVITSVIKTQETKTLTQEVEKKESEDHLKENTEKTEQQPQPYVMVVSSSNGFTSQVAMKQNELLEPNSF
# Outline: as §1
# [10] = molecular target: T6, ELK3 (Homo sapiens, UniProt P41970 1-407); conditions: protein: recombinant; tags: N-terminal GST; dsDNA, one strand shown
# T6 sequence: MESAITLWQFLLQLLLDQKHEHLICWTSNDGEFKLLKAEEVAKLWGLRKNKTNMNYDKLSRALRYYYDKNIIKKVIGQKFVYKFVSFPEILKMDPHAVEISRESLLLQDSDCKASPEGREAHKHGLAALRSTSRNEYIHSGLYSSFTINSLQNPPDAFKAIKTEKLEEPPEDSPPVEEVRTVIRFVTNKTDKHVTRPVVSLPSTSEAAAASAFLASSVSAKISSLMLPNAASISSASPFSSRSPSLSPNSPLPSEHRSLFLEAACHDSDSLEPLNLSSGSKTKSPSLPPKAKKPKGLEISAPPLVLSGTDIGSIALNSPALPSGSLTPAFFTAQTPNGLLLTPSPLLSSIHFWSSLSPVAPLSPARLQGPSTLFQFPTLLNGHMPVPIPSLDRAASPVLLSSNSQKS
# Outline: as §1
sequence,measurement,setting,value
TGCGGT,binding signal,[1],"1.09 fold enrichment (6-mer frequency, TF over GST control)"
same,binding signal,[2],"1.07 fold enrichment (6-mer frequency, TF over GST control)"
same,binding signal,[3],"1.02 fold enrichment (6-mer frequency, TF over GST control)"
same,binding signal,[4],"1.08 fold enrichment (6-mer frequency, TF over GST control)"
same,binding signal,[5],"1 fold enrichment (6-mer frequency, TF over GST control)"
same,binding signal,[6],"1.01 fold enrichment (6-mer frequency, TF over GST control)"
same,binding signal,[7],"1.03 fold enrichment (6-mer frequency, TF over GST control)"
GCCAGA,binding signal,[8],"1.02 fold enrichment (6-mer frequency, TF over GST control)"
AGAGAA,binding signal,[8],"1.36 fold enrichment (6-mer frequency, TF over GST control)"
GTCCAA,binding signal,[1],"1.03 fold enrichment (6-mer frequency, TF over GST control)"
same,binding signal,[9],"1.03 fold enrichment (6-mer frequency, TF over GST control)"
same,binding signal,[5],"1.01 fold enrichment (6-mer frequency, TF over GST control)"
same,binding signal,[6],"1.04 fold enrichment (6-mer frequency, TF over GST control)"
TACCAG,binding signal,[8],"1.22 fold enrichment (6-mer frequency, TF over GST control)"
GTATGT,binding signal,[1],"1.04 fold enrichment (6-mer frequency, TF over GST control)"
same,binding signal,[9],"1.03 fold enrichment (6-mer frequency, TF over GST control)"
same,binding signal,[10],"1 fold enrichment (6-mer frequency, TF over GST control)"
same,binding signal,[4],"1.02 fold enrichment (6-mer frequency, TF over GST control)"
